Measured values as given in PubChem BioAssay AID602449 (Sanford-Burnham Center for Chemical Genomics, 2012).
Among all 360,000 compounds or so, about 5,000 (1.4%) were called active. The sample holds actives, similar compounds and a random draw of the others, so the mix is not that of the screen. A number with no mark means an inactive call.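 Rule for the calls: active = inhibition of 50% or more, scaled per plate between neutral and stimulator controls; inactive = the rest.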

Assay: mitochondrial permeability transition pore inhibitors, primary screen, biochemical, isolated mouse mitochondria, absorbance (AID 602449);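 note: 0% = DMSO wells given calcium and 100% = 1 mM EGTA wells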
Conditions: Ca2+ swelling absorbance, 30 min, at 10 µM, hits give high values

Structure (SMILES) | inhibition
COc1cccc(CNc2nc3cc(-c4csc5ccccc45)sc3c(=O)n2C)c1 | 2.5%
O=C(NCCNc1ccc([N+](=O)[O-])cc1Cl)c1ccccc1F | 1%
CCCC[C@@H]1CN=C(N)N1CCCC | 1.3%
COc1ccc(S(=O)(=O)N[C@@H]2C=C[C@@H](CC(=O)N3CCc4ccccc4C3)O[C@@H]2CO)cc1 | 0.4%
O=C(NCc1ccc2c(c1)OCO2)C12CC3CC(CC(C3)C1)C2 | 3.7%
Cc1cc(C)c2c(=O)[nH]c(SCC(=O)Nc3ccc(Br)cc3)nc2n1 | 4.4%
CCCOc1ccc(C(=O)C(CCC(CNCC)C(=O)c2ccc(OCCC)cc2)CNCC)cc1 (configuration not stated) | 73.6% (active)
O=C(Nc1nnc(COc2ccccc2)s1)Nc1ccccc1F | 6.4%
FC(F)Oc1ccccc1NC(=S)Nc1cccc(Cl)c1Cl | 50.2% (active)
Cc1cc(C)c(C(=O)CSc2nc(C)cc(=O)[nH]2)c(C)c1 | 0.6%
O=C(Nc1nc(-c2ccc3c(c2)OCO3)cs1)c1ccncc1 | 72.3% (active)
CCCCCc1c(-c2ccc(OC)c(OC)c2)ncn1CCc1ccccc1OC | 5.6%
NC(N)=N/N=C/c1ccc(Cl)c([N+](=O)[O-])c1 | 90.5% (active)
O=C(CCCOc1ccccc1)Nc1cccc(C(=O)O)c1 | 0.4%
S=C(NCc1ccco1)Nc1ccc2c(c1)OCCO2 | -2.6%
OC(c1ccccc1)c1nccn1Cc1ccccc1 (configuration not stated) | -1.7%
CCCCCN(C(=O)NC(=O)Nc1ccccc1C)S(C)(=O)=O | 7.5%
COc1ccc(/C=C2/SC(=O)N(CCCCCC(=O)Nc3ccccc3C(=O)O)C2=S)cc1 | 60% (active)
CC1CCN(C2=NC(=O)/C(=C/c3cn[nH]c3-c3ccccc3)S2)CC1 | 0.6%
CCCCN1C(N)=NC[C@@H]1Cc1ccccc1 | -0.6%
CC[C@@H](C)[C@@H](C(=O)N1CCN(C(=O)OC(C)(C)C)CC1)n1cc(CCC(=O)O)nn1 | -0.6%
O=C(NCCCN1CCOCC1)c1cc(-c2cccc(O)c2)on1 | -0.1%
COc1cc(NC(=O)c2[nH]cnc2C(N)=O)cc(C(=O)Nc2cccc(C(F)(F)F)c2)c1 | 0%

Structure (SMILES) | inhibition
COC(=O)c1ccc2c(c1)S(=O)(=O)NC(=NCCCN1CCOCC1)S2 | 0.8%
CSc1sc(C(=O)NNC(=O)c2ccc(Cl)cc2)c2c1C=CCC2 | 3%
Cc1ccc(Nc2c(F)c(F)c(F)c(F)c2C(=O)O)c(C)c1 | -0.7%
N#C/C(=C\c1cccnc1)C(=O)Nc1ccc(SC(F)F)cc1 | 7.2%
Cc1ccc2c(c1)C1CN(C)CCC1N2S(=O)(=O)c1ccc(Oc2ccc([N+](=O)[O-])cc2)cc1 (configuration not stated) | 83.1% (active)
Cc1ccccc1N1CC(C(=O)Nc2nnc(SCCC3OCCO3)s2)CC1=O (configuration not stated) | -2.6%
Cc1ccc(NC(=O)Nc2ccc3oc(C)nc3c2)cc1 | -2.9%
O=S(=O)(Nc1ccccc1N1CCOCC1)c1ccc(Cl)s1 | -0.7%
COc1cc(N2CCCC2)c(OC)cc1/C=C(/C#N)c1cccc(Br)c1 | 1.4%
Cc1ccc(S(=O)(=O)CCC(=O)Nc2nnc(CC(C)C)s2)cc1 | 0.4%
CCOC(=O)c1c(NC(=O)COC(=O)c2ccc(S(=O)(=O)C(F)F)cc2)sc(C(=O)N(C)C)c1C | -0.1%
Cc1nn(Cc2ccccc2)c2c1C(c1ccccc1)C(C#N)=C(N)O2 (configuration not stated) | 81.3% (active)
CCOC(=O)N1CCC(NC(=O)CN2C(=O)COc3ccc(C(C)(C)C)cc32)CC1 | -0.9%
O=C(Nc1nnc(S(=O)(=O)N2CCOCC2)s1)c1cccc(Br)c1 | 4.6%
O=[N+]([O-])c1cccc(S(=O)(=O)N2CCCCCC2)c1 | -1%
Cc1ccc(C)c(NC(=S)NNC(=S)Nc2ccc(C(C)C)cc2)c1 | 93.7% (active)
COc1cc(C(=O)Nc2oc(-c3ccccc3)c(-c3ccccc3)c2C#N)cc(OC)c1OC | 61.1% (active)
CC(=O)c1c(C)[nH]c(C(=O)CN2C(=O)NC(C)(C)C2=O)c1C | -0.1%
CCOC(=O)C1CCN(C(=O)CSc2cc(=O)n(C)c3ccccc23)CC1 | 0.5%
O=C(Nc1ccc(Cl)cc1)c1csc([C@H]2C[C@H](O)[C@@H](CO)O2)n1 | -0.6%
O=C(Nc1nnc(CCN2CCCCC2)s1)c1cccc(Cl)c1 | -0.1%
CCOC(=O)N1CCN(C(=O)C2CCCN(c3ncnc4c3sc3cccc(F)c34)C2)CC1 (configuration not stated) | 20.7%
Cc1ccccc1C1CC(c2cccs2)=NN1S(C)(=O)=O (configuration not stated) | -0.3%

Structure (SMILES) | inhibition
CCC(C(=O)NCc1ccc(OC)cc1)n1nc(C)n2c(cc3occc32)c1=O (configuration not stated) | 0.5%
O=C(Nc1ccc(Cl)cc1)c1csc([C@@H]2O[C@H](CO)[C@H](O)[C@H](O)[C@H]2O)n1 | -4.4%
CCc1nc2c(OCc3ccc(F)c(F)c3)cccn2c1N(C)C(=O)c1ccco1 | -2.8%
O=C(COC(=O)c1cnccn1)Nc1ccc(Cl)cc1C(F)(F)F | -0.1%
Cc1ccc(N(Cc2cc(=O)[nH]c3ccccc23)C(=O)CCl)cc1 | -0.5%
O=C(CSc1nc(=O)n2ccccc2n1)Nc1ccc2c(c1)OCCO2 | -1.6%
COC(=O)c1scc(C)c1NC(=O)CSc1ccc(Cl)cc1 | 3.3%
COc1ccc(OC)c(C(=O)NC2CCCc3c2cnn3-c2cc(C)cc(C)c2)c1 (configuration not stated) | 1.5%
Cn1c(SCC(=O)N/N=C/c2ccc(O)c(O)c2)nc2ccccc21 | 2.9%
CN(C)Cc1ccc(F)cc1Sc1cc(Cl)ccc1Cl | 59% (active)
Cc1c[n+]([O-])ccc1[N+](=O)[O-] | -0.3%
CCc1c(C)sc(NC(=O)c2cccs2)c1C(N)=O | -0.6%
CCc1nc2c(OCc3cccc(OC)c3)cccn2c1N(C)C(=O)C(C)C | -1.6%
S=C(NCCc1ccccc1)NCc1ccccc1Cl | 69.8% (active)
COc1cc(NC(=S)NCc2ccco2)c(OC)cc1Cl | 1.7%
Cc1nn(-c2ccccc2)c(CC(C)(C)C(=O)O)c1C(=O)O | -5.4%
CCN1C(=O)[C@@H]2[C@@H](c3ccc(-c4cccc(Cl)c4)cc3)N3CCC[C@@]3(C(=O)OC)[C@@H]2C1=O | -1%
O=C(Nc1cccc(Cl)c1)c1cncn1-c1ccc(F)cc1 | -1.7%
O=C(Nc1nc2ccc([N+](=O)[O-])cc2s1)c1ccncc1 | 68.5% (active)
CCN(CC)CCCN1C(=O)C(=O)/C(=C(/O)c2c(C)nc3ccccn23)C1c1ccc(C)o1 (configuration not stated) | 1.3%
O=C(Nc1ccccc1)Nc1nc2ccccc2s1 | 96.5% (active)
Cc1csc(NC(=S)Nc2cccc(Cl)c2)n1 | 64.4% (active)
COc1cccc(C(C(=O)NC2CCCC2)N(C(=O)c2ccco2)c2cccc(C(C)=O)c2)c1OC (configuration not stated) | -2.4%

Structure (SMILES) | inhibition
Cc1ccc2c(c1)C1CN(C)CCC1N2S(=O)(=O)c1cccc(F)c1 (configuration not stated) | 0.2%
CC1CC(C)CN(CCOc2cccc3ccccc23)C1 (configuration not stated) | -1.7%
CCOC(=O)/C=C/c1ccc(C(F)(F)F)cc1S(=O)(=O)NC(C)(C)C | 2.5%
O=C(NNC(=S)NC(=O)c1cn(-c2ccccc2)nc1-c1ccccc1)c1ccncc1 | 2.2%
COc1cccc(CNc2ncc(-c3ccccc3)n2C)c1 | 2%
CCC1C=C(c2ccccc2)C=CN=C1N(CC)CC (configuration not stated) | -0.1%
O=C(Cn1nnc2ccccc2c1=O)NCc1ccc(Cl)cc1 | -0.4%
CCN(c1ccccc1)S(=O)(=O)c1ccc(NC(=O)C(C)(C)C)cc1 | -1.2%
COc1cccc(C(NC(C)=O)c2nc(-c3cnc4ccccc4c3)cs2)c1 (configuration not stated) | 0.4%
Cc1ccc(Nc2c(O)nc[nH]c2=O)cc1C | -0.6%
CC(NC(=S)Nc1ccc(OC(F)F)cc1)c1ccc(F)cc1 (configuration not stated) | 102% (active)
Cc1ccc(S(=O)(=O)N(CC(=O)Nc2cccc([N+](=O)[O-])c2)Cc2ccc(Cl)cc2)cc1 | 80.3% (active)
O=C(NNC(=O)c1cccc(S(=O)(=O)Nc2ccc(Cl)cc2)c1)c1ccc(=O)[nH]c1 | -1.3%
O=C(CCC(=O)N1CCN(S(=O)(=O)c2ccc(Cl)cc2)CC1)NCc1cccc(C(F)(F)F)c1 | -2.6%
Cc1ccc(S(=O)(=O)NC2CCCCCC2)cc1C(N)=O | 1%
COc1ccc(N2CCN(CCCNC(=O)C3CCN(S(=O)(=O)N4CCOCC4)CC3)CC2)cc1 | -2.8%
O=C(Nc1ccc(C2CC2(Cl)Cl)cc1)c1cccc([N+](=O)[O-])c1 (configuration not stated) | 77.1% (active)
Cc1cccc(NS(=O)(=O)c2ccc(C(=O)NCC(C)(C)N3CCOCC3)cc2)c1C | 1.5%
CN1CCN(c2ccc([N+](=O)[O-])c(Sc3nc4ccccc4[nH]3)c2)CC1 | -0.9%
O=C(NNc1c2ccccc2nc2ccccc12)c1cc2ccccc2cc1O | 104% (active)
COc1ccc(NS(=O)(=O)c2ccc(NC(=O)c3ccc(N(C)S(C)(=O)=O)cc3)cc2)cc1 | 21.3%
O=C(NNC(=O)c1csc(-c2cccnc2)n1)Nc1ccc(Cl)cc1 | 56.5% (active)
COc1ccc(Cc2nnc(SCC(=O)Nc3ccc(C)c(C)c3)o2)cc1OC | 0%
